Results published in the supplement of paper PMC10849652.
The full data set covers some 8,800 targets. This sample favours those with a hit. About 0.5% of all pairs of compound and target were hits. A number with no mark means an inactive call.

compound: Cc1sc2c(c1C)C(c1ccc(Cl)cc1)=N[C@@H](CC(=O)OC(C)(C)C)c1nnc(C)n1-2; assay: log2 fold change, soluble protein after heating vs DMSO (PISA); higher = thermal stabilisation; K562 lysate, 10 uM; active = over 0.2 and 3.5 SD of the protein, either way, in both replicates (recomputed)
How it was run: (§1)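 Thermal stability, expressed as log-two fold change relative to solvent controls, is given from duplicates. Crude K562 extract in PBS pH 7.4 with 1 mM MgCl2, at 1 mg/mL protein, was treated with 10 μM compound for 30 min and heated in aliquots for 3 min across 48°C-58°C. After pooling, adjustment to 0.5% NP-40 at 4°C and centrifugation at 21,000xg for 90 min, supernatant protein was measured by TMTpro 16plex LC-MS/MS with channel sums equalised.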

UniProt Q9BZ23, sequence (Q9BZ23 whole entry, looked up): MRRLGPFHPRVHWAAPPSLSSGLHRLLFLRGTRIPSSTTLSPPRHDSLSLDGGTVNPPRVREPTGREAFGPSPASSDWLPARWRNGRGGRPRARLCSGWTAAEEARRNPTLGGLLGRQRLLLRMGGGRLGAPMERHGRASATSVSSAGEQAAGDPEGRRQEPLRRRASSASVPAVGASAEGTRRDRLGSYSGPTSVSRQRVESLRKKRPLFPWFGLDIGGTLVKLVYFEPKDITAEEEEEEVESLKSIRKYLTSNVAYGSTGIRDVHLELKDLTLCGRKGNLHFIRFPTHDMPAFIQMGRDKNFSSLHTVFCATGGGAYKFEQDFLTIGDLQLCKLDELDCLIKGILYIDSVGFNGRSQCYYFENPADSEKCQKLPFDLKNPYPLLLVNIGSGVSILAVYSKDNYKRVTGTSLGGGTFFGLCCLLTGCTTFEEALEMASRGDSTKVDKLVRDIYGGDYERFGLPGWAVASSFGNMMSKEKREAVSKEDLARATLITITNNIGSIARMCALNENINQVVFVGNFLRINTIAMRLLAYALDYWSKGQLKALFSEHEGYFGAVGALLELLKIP
UniProt O94916, sequence (O94916 whole entry, looked up): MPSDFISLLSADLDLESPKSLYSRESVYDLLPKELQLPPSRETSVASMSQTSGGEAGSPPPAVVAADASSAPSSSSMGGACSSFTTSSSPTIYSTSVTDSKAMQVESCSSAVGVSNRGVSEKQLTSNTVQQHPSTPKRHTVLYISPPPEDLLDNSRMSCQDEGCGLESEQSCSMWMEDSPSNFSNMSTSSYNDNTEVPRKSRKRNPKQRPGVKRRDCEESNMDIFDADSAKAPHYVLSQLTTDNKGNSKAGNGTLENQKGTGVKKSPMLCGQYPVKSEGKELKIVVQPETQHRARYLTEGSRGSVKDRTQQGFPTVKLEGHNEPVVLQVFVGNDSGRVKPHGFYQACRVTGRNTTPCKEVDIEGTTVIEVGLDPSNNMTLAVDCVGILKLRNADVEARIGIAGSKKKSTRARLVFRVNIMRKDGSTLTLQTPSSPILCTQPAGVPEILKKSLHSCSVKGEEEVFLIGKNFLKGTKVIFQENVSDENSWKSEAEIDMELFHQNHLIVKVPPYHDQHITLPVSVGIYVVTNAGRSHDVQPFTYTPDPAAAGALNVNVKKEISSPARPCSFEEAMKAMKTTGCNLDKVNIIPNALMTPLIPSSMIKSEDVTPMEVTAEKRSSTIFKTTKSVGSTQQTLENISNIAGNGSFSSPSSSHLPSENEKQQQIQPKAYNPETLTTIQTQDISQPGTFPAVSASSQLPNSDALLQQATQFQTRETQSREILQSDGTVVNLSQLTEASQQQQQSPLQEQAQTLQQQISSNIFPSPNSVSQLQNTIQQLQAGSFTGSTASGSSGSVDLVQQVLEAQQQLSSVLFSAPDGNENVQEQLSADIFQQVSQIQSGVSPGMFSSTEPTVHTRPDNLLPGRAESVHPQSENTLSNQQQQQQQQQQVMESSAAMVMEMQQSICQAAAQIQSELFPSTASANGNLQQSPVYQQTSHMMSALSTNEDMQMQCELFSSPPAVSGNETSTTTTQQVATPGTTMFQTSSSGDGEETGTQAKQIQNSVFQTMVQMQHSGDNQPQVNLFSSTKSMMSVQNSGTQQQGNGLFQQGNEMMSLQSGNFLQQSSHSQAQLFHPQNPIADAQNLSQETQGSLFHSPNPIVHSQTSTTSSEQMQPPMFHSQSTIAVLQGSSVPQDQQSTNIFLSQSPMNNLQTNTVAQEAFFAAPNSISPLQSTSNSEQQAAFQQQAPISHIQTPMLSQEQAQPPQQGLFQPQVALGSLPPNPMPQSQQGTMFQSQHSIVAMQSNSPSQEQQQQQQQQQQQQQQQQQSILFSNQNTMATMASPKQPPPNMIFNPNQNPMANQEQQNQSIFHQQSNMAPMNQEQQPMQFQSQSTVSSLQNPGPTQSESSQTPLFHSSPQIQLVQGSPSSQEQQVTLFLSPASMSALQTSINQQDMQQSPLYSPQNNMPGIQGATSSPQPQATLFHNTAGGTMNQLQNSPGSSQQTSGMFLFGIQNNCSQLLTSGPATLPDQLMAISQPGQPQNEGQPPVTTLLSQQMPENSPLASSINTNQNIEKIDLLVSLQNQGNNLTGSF
UniProt Q9BXW6, sequence (Q9BXW6 whole entry, looked up): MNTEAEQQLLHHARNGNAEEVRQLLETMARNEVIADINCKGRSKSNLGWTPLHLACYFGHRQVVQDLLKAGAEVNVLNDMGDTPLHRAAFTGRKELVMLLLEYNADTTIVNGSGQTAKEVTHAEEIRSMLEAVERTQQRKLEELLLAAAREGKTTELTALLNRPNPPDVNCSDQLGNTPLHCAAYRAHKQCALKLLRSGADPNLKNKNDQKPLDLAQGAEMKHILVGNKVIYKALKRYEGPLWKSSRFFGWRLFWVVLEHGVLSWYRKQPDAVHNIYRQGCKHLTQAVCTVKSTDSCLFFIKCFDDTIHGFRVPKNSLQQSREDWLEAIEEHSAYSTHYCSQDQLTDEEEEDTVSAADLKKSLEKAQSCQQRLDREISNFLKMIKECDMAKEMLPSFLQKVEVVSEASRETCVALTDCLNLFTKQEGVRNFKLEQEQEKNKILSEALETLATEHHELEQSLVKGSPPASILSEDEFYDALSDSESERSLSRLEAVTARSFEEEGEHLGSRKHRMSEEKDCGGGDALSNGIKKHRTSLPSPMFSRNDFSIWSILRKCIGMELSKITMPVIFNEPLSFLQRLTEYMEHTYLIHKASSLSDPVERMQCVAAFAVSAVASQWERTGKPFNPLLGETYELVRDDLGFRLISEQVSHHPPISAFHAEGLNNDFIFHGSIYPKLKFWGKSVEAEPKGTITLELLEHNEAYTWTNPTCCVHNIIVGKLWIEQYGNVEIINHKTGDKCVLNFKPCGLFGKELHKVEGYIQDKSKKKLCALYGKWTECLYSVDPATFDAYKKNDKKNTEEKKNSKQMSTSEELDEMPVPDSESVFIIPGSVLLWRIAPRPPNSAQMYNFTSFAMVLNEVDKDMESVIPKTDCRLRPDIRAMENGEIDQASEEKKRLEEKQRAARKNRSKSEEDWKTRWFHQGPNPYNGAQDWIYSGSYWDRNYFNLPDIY
UniProt Q9BWT3, sequence (Q9BWT3 whole entry, looked up): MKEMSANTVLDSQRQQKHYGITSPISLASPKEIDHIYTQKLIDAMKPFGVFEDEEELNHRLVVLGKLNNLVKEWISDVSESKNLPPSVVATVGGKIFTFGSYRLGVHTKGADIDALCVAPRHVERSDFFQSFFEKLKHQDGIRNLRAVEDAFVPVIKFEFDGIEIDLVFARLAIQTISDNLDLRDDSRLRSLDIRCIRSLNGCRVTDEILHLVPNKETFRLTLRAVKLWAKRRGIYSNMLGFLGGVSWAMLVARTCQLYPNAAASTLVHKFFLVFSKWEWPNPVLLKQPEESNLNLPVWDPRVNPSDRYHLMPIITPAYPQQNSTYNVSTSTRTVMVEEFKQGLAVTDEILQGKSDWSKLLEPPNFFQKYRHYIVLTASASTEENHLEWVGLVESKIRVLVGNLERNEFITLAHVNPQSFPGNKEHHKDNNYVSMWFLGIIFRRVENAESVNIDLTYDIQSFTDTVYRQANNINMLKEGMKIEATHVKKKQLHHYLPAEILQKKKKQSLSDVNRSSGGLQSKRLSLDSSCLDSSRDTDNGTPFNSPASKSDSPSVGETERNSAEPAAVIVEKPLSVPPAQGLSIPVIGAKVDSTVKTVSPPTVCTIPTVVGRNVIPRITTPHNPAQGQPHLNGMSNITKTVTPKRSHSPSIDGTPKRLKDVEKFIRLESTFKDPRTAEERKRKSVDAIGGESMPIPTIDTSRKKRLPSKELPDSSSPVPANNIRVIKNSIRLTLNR
UniProt P10244, sequence (P10244 whole entry, looked up): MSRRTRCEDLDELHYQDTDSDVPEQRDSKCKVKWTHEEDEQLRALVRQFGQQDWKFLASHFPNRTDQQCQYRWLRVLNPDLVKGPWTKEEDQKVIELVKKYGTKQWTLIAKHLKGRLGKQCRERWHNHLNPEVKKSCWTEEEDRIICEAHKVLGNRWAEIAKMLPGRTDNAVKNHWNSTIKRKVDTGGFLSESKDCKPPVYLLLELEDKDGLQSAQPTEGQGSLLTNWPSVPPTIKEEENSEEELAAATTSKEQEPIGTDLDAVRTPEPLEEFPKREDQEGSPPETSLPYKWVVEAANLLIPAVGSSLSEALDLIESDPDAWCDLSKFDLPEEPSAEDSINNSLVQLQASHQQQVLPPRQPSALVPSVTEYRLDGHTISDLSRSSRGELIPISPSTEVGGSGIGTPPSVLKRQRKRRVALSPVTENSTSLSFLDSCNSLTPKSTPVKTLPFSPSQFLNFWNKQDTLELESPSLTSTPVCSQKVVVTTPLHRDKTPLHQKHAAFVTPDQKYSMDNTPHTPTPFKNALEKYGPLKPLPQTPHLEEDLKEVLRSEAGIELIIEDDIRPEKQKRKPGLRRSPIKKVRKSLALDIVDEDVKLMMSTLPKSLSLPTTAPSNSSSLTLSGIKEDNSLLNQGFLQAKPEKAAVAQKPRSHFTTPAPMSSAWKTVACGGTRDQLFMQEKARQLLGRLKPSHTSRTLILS
UniProt Q5JRK9, sequence (Q5JRK9 whole entry, looked up): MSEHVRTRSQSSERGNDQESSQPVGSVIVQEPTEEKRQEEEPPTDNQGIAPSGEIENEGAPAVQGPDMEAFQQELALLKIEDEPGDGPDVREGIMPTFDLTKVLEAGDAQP
UniProt Q9Y6C9, sequence (Q9Y6C9 whole entry, looked up): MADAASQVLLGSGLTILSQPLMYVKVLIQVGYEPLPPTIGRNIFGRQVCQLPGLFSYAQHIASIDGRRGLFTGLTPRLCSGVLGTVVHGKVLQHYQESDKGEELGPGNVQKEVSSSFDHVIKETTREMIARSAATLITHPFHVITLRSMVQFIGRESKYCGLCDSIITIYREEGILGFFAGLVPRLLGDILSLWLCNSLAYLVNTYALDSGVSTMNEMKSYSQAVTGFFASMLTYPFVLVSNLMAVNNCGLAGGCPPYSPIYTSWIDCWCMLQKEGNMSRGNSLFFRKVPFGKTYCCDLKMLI
UniProt O60829, sequence (O60829 whole entry, looked up): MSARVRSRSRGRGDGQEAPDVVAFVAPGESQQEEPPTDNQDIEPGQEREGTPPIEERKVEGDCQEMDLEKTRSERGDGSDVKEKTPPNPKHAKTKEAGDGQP

Row | Target | log2 fold change
1 | OSBPL1A (UniProt Q9BXW6) | -0.144
2 | NCAPH2 (UniProt Q6IBW4) | -0.005
3 | MRPL51 (UniProt Q4U2R6) | 0.066
4 | OGFR (UniProt Q9NZT2) | -0.038
5 | MYO9A isoform 4 (UniProt B2RTY4) | -0.027
6 | NPLOC4 (UniProt I3L3I1) | -0.101
7 | MTCH2 (UniProt Q9Y6C9) | -0.014
8 | NUDT4 isoform 2 (UniProt Q9NZJ9) | 0.067
9 | PAPOLG (UniProt Q9BWT3) | 0.074
10 | NARF (UniProt Q9UHQ1) | -0.019
11 | PAXBP1 (UniProt Q9Y5B6) | 0.057
12 | PAN2 isoform 2 (UniProt Q504Q3) | -0.044
13 | PARD3B (UniProt Q8TEW8) | 0.138
14 | NDUFS1 isoform 2 (UniProt P28331) | 0.013
15 | NOCT (UniProt Q9UK39) | 0.021
16 | NFAT5 isoform 5 (UniProt O94916) | -0.02
17 | P2RY1 (UniProt P47900) | -0.047
18 | MYBL2 (UniProt P10244) | 0.047
19 | NUDT6 (UniProt P53370) | 0.009
20 | MXRA7 (UniProt P84157) | -0.106
21 | PANK2 (UniProt Q9BZ23) | 0.019
22 | NUP93 (UniProt Q8N1F7) | 0.007
23 | NR2F2 (UniProt P24468) | -0.008
24 | N4BP2 (UniProt Q86UW6) | -0.022
25 | PAGE2B (UniProt Q5JRK9) | -0.072
26 | PAGE4 (UniProt O60829) | -0.143
27 | MTFP1 (UniProt Q9UDX5) | 0.079
28 | NRIP1 (UniProt P48552) | -0.071
29 | NUMB isoform 2 (UniProt P49757) | -0.207
30 | NFATC4 isoform 2 (UniProt Q14934) | -0.112

compound: c1ccc([C@@H]2C[C@H]2NC2CCNCC2)cc1; assay: as above
How it was run: as §1

Row | Target | log2 fold change
31 | OSBPL1A (UniProt Q9BXW6) | -0.084
32 | NCAPH2 (UniProt Q6IBW4) | 0.024
33 | MYO10 (UniProt Q9HD67) | 0.024
34 | MRPL51 (UniProt Q4U2R6) | -0.109
35 | OGFR (UniProt Q9NZT2) | 0.088
36 | MYO9A isoform 4 (UniProt B2RTY4) | -0.02
37 | MTCH2 (UniProt Q9Y6C9) | -0.083
38 | NUDT4 isoform 2 (UniProt Q9NZJ9) | -0.026
39 | MT-ATP8 (UniProt P03928) | 0.104
40 | PAPOLG (UniProt Q9BWT3) | -0.107
41 | NARF (UniProt Q9UHQ1) | 0
42 | PAXBP1 (UniProt Q9Y5B6) | 0.001
43 | PAN2 isoform 2 (UniProt Q504Q3) | 0.007
44 | PARD3B (UniProt Q8TEW8) | -0.085
45 | NDUFS1 isoform 2 (UniProt P28331) | 0.035
46 | ORC3 (UniProt Q9UBD5) | -0.276

Row | Target | log2 fold change
47 | NFAT5 isoform 5 (UniProt O94916) | -0.007
48 | MYLK (UniProt Q15746) | 0.123
49 | NSUN7 (UniProt Q8NE18) | -0.081
50 | P2RY1 (UniProt P47900) | -0.022
51 | MYBL2 (UniProt P10244) | 0.326 (active)
52 | MXRA7 (UniProt P84157) | -0.062
53 | PANK2 (UniProt Q9BZ23) | -0.077
54 | NUP93 (UniProt Q8N1F7) | 0.031
55 | NR2F2 (UniProt P24468) | 0.082
56 | N4BP2 (UniProt Q86UW6) | -0.068
57 | PAGE2B (UniProt Q5JRK9) | 0.182
58 | PAGE4 (UniProt O60829) | 0.118
59 | MTFP1 (UniProt Q9UDX5) | -0.222
60 | NRIP1 (UniProt P48552) | -0.069
61 | NFATC4 isoform 2 (UniProt Q14934) | -0.197
